Most compounds without a hit are left out; they make up all but 6.1% or so of the library.
D1 ag: Allosteric Agonists of the Human D1 Dopamine Receptor: qHTS. HEK293 T-REx D1 cells, calcium flux, agonist mode. activation, % at 2 µM. hit rate 1% among 360,000; in the data active = activation above about 30%; also: 0% is about no effect
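Agonism was scored from calcium flux recorded over 180 s (1 read/s) after pintool compound addition, following a 10-cycle baseline. Cells were inducible force-coupled HEK293 TREx D1, plated overnight at 30 C and loaded with no-wash calcium dye.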
D1 potentiator: Potentiators of Human D1 Dopamine Receptor: qHTS; D(1A) dopamine receptor (Homo sapiens), P21728; HEK293 TREx D1 cells, calcium flux, dopamine EC20 potentiation; potentiation, % at 10 µM; hit rate 0.036% among 360,000; in the data active = potentiation above about 30%; also: 0% is about no effect
D3 ag: qHTS of D3 Dopamine Receptor Agonist: qHTS. D(3) dopamine receptor (Homo sapiens), P35462. D3R DiscoveRx beta-arrestin cells, luminescence, 90 min. max activation, %. hit rate 0.58% among 410,000; in the data active = max activation above about 30%; also: 0% is about no effect
Target sequence (P35462 whole entry, looked up): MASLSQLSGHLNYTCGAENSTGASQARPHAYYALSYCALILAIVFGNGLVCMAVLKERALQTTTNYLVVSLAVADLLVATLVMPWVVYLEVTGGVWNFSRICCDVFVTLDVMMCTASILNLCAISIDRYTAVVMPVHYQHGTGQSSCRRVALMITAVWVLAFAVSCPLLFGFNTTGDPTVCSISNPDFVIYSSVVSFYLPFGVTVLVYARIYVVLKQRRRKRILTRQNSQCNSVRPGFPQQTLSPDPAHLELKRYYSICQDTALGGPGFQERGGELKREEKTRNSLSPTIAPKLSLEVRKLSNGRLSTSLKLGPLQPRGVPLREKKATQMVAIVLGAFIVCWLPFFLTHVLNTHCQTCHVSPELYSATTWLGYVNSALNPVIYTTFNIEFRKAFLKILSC
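Cells at 1500/well, incubated overnight, then treated with pinned compounds (dopamine as control) for 90 min at 37 degrees C. DiscoveRx reagent added for 30 - 60 minutes at room temperature; luminescence read.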
D3 antag: qHTS of D3 Dopamine Receptor Antagonist: qHTS; AID 652054, 2013; hit rate 2.5% among 360,000; D3R cells, DiscoveRx beta-arrestin luminescence, antagonist mode; active compounds read low; D(3) dopamine receptor (Homo sapiens), P35462; max response, negative = inhibition, %; in the data active = max response below about -50%; inconclusive = no clear call, values can overlap the other calls; also: % is scaled to controls: 0 for no effect and ±100 for the full control effect
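Cells plated overnight at 1500 cells/well, then exposed to library compounds with dopamine controls for 90 minutes at 37 degrees C. DiscoveRx reagent added for 30–60 minutes at room temperature; luminescence read, quantitative HTS format.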
D1 antag: Antagonist of Human D 1 Dopamine Receptor: qHTS; AID 504652, 2011; D(1A) dopamine receptor (Homo sapiens), P21728; activity change, negative = inhibition, % at 10 µM; HEK293 TREx D1 cells, calcium flux, dopamine EC80; active compounds read low; hit rate 3.2% among 360,000; in the data active = activity change below about -30%; also: % is scaled to controls: 0 for no effect and ±100 for the full control effect
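Allosteric or orthosteric antagonism assessed as attenuation of the calcium response to EC80 dopamine, added 180 s after compound, in induced HEK293 Trex D1 cells loaded with no-wash calcium dye.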
Numbers without * were called inactive; ? = inconclusive; . = no result given.

SMILES | D1 ag | D1 potentiator | D3 ag | D3 antag | D1 antag
Cn1c(CNS(=O)(=O)c2ccc(F)cc2)n[nH]c1=S | 2 | -1 | 1 | -9 | 3
COc1ccc(CCNc2ncnc3c2c(-c2ccccc2)cn3-c2ccc(Cl)cc2)cc1OC | 4 | -2 | 4 | . | -20
O=C(Nc1cccc(Cl)c1)c1ccccc1 | 0 | -5 | 0 | -5 | 1
Cc1ccc(NC(=O)CSCC(=O)NCCc2ccccn2)c(C)c1 | -3 | 5 | 0 | 2 | -2
O=C(c1cccc(F)c1)N1CCCN(C(=O)c2cccc(F)c2)CC1 | 1 | -5 | -4 | 23 | -81*
CCOC(=O)c1ccccc1NC(=O)CSc1cn(CC(=O)N2CCCCC2)c2ccccc12 | 3 | -2 | 13 | . | 2
Cc1ccc(Cl)cc1-c1cc(C(=O)NCc2ccc(C(F)(F)F)cc2)[nH]n1 | . | . | -11 | -54* | .
COc1cc(N)c(Cc2nccc3cc(OC)c(OC)cc23)cc1OC | 0 | 3 | 5 | 11 | -6
CCn1nc(C(=O)Nc2ccc3nc(C)sc3c2)c2ccccc2c1=O | 1 | -2 | 1 | -86* | -6
CC1CCN(C(=O)CSCC(=O)Nc2nc(-c3cccs3)cs2)CC1 | 3 | -3 | -2 | 10 | -14
Cc1ccccc1NC(=O)Cn1c(CCC(=O)O)ccc1-c1cccs1 | 4 | -6 | -1 | 2 | -42*
Cc1ccc(CN2CCN(Cc3ccc(C)s3)CC2CCO)cc1 (centres undefined) | 2 | 9 | -19 | -96* | 9
Cc1c(-c2ccc(O)cc2)nc2nc(-c3ccccc3)c(-c3ccccc3)nn12 | 86* | -10 | . | . | 6
O=C(Nc1cccc(F)c1)c1sc(Cl)nc1-c1ccccc1 | 4 | 0 | 1 | 3 | -36*
CC(C)NS(=O)(=O)c1ccc(Oc2ncc(C(F)(F)F)cc2Cl)cc1 | 22 | -7 | 2 | 5 | -26
Cc1ccc2c(c1)-c1c(cnn1CC(=O)N1CCN(c3cccc(C(F)(F)F)c3)CC1)CO2 | 1 | 18 | 20 | . | 49
CC(C)N(C(=O)c1ccc(Cc2cn(C)c3ccccc23)nc1)C(C)C | . | . | -15 | -4 | .
Nc1n[nH]c(N)c1N=Nc1cccc(C(F)(F)F)c1 | 0 | -1 | 5 | 1 | 0
Cc1nc(-c2coc3cc(O)c(C)cc3c2=O)cs1 | -2 | -1 | 0 | -7 | -51*
Cc1cc(C(c2ccc(C)o2)c2ccc(C)o2)c(O)c([N+](=O)[O-])c1 | 3 | 1 | -6 | -97* | 31
CN1C/C(=C/c2ccncc2)C(=O)/C(=C/c2ccncc2)C1 | 2 | -5 | 1 | 11 | 7
c1cnc2c(C3NCCc4c3[nH]c3ccccc43)cccc2c1 (centres undefined) | 41* | 1 | -59 | -87* | -57*
O=C(NCc1cccnc1)C(=O)NCC(c1ccco1)N1CCN(c2ccccc2F)CC1 (centres undefined) | 18 | 0 | 51* | 22 | -16
CCN1C(=O)/C(=C/N(C(C)=O)c2ccccc2)N(c2ccccc2)C1=S | -1 | -3 | -5 | -81* | 1
COc1ccccc1N1C(=O)C2C(C(=O)c3ccccc3)=NN(c3ccc(C)cc3)C2C1=O (centres undefined) | 150* | 1 | -1 | -10 | 11
SMILES | D1 ag | D1 potentiator | D3 ag | D3 antag | D1 antag
Cc1nn(C)cc1C=NCCOCc1ccccc1 | 1 | -6 | 2 | -13 | -32*
Cc1c(NC(=O)c2ccc(F)cc2)c(=O)n(-c2ccccc2)n1C | 6 | . | 4 | -16 | 4
O=C(NCCN1CCCC1)c1ccccc1Cl | 0 | 1 | -20 | -15 | -4
CCCC(=O)Nc1ccc2c(c1)nc(CCN1CCN(c3ccccn3)CC1)n2C | 3 | -4 | 57* | -5 | 0
CCN(CC)c1ccc(/C=N/N2CCN(Cc3ccccc3Cl)CC2)c(O)c1 | 6 | -3 | -15 | 22 | 29
Cc1ccc(OCC(=O)Nc2ccc(C(=O)OCc3cc(=O)n4ccsc4n3)cc2)cc1C | 2 | 0 | 10 | . | -7
CC(C)C[C@@H](CNCC(=O)[C@H](CC(C)C)NC(=O)c1[nH]cnc1C(=O)N[C@@H](C)CN)NC(=O)c1nc[nH]c1C(=O)N[C@@H](Cc1ccccc1)C(=O)O | . | . | -15 | 0 | .
CCc1c(C)nc(SCC(=O)NNC(=O)Cc2ccc(OC)cc2)[nH]c1=O | 3 | -10 | 0 | 13 | -11
COC(=O)c1cc2ccc(OC)cc2c2cc(OC)c(OC)cc12 | . | . | 80* | 136 | .
COc1ccc(NC(=O)c2ccc(NC(=O)CSc3nc(N)cc(=O)[nH]3)cc2)cc1 | 2 | -2 | 2 | 0 | -45*
CCc1nnc(NS(=O)(=O)c2ccc(NCc3cc(Cl)cc(Cl)c3O)cc2)s1 | 33* | 0 | -10 | -29 | 6
COC(=O)c1ccccc1N1C(=O)C2C(C1=O)[C@H]1C=C[C@@H]2C1 (some centres undefined) | 2 | -3 | 2 | 12 | -4
O=C1C2CCCN2C(=O)N1CCN1CCN(CCO)CC1 (centres undefined) | 2 | -5 | 3 | -10 | -13
CCN(Cc1ccccc1)C(=O)Cn1c(=O)n(Cc2ccccc2)c(=O)c2c1c1cc(OC)ccc1n2C | 1 | 1 | 3 | . | -5
COc1ccc(NC(=O)Nc2cccc3c2O[C@H](CN(C)C(=O)Nc2ccc(OC)cc2)[C@@H](C)CN([C@H](C)CO)C3=O)cc1 | . | . | 33* | 65 | .
CCOc1ccc2nc(C)cc(Nc3ccccc3OCC)c2c1 | 25 | -1 | -17 | . | -49*
COc1ccc(C(=O)NCCCNC(=O)c2cccnc2)cc1Br | -1 | -6 | 5 | -2 | 1
CCOc1ccc(-n2nc3cc(C)c(N)cc3n2)cc1 | 0 | -3 | 7 | -5 | -30*
COc1cc(OC)c(NC(=O)C(NS(=O)(=O)c2cccc3nsnc23)c2ccccc2)cc1Cl (centres undefined) | -1 | 0 | -2 | . | -1
COc1ccc(/C=C/C(=O)NC(=S)Nc2ccc(S(=O)(=O)Nc3nccnc3OC)cc2)cc1 | 0 | -1 | -9 | -62* | 7
Cc1ncc(C)c2c([N+](=O)[O-])cccc12 | . | . | -3 | -22 | .
COc1ccc(/C=N/Nc2ccc([N+](=O)[O-])cc2)cc1Cn1cc([N+](=O)[O-])cn1 | 19 | -4 | -13 | ? | .
CC1(C(=O)Nc2ccc(F)cc2F)CCN1C(=O)Cc1ccc(Cl)cc1Cl (centres undefined) | . | . | 78* | 16 | .
COc1ccccc1NC(=O)C(Cc1ccccc1)NS(=O)(=O)c1ccc2c(c1)CCN2C(C)=O (centres undefined) | 2 | 0 | -1 | . | 1
Cc1ccccc1CS(=O)(=O)c1nnc([C@H](Cc2ccccc2)NC(=O)OC(C)(C)C)o1 | 20 | -11 | -31 | -53* | -38*
CN(C)CC1C2CCC(C2)C1O (centres undefined) | . | . | 0 | -6 | .
